Reference: PubChem BioAssay
Active and inactive are the calls of the source.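 How the source made its calls, unless noted: active means inhibition of the reporter signal at or above 50%; inactive means inhibition below 50%.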

How the values were obtained:
[1] = inhibitors of TNFa-induced NFkB p65 translocation, primary screen, imaging, HUVEC, MLSMR starter and 10KST1 sets (AID 438;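 active means inhibition above 20% together with a positive visual image hit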;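 further: compound added about 3h40 before a 20 min TNFalpha stimulation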;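 on inhibition: signal is the nuclear over cytoplasmic p65 intensity ratio per well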); conditions: HUVEC TNFa-induced p65 nuclear translocation; cell count: measured here: nuclei count (cytotoxicity indicator), at 2.08 µM; inhibition: at 2 µM, stronger effect = higher value, 0% TNFa-plus-vehicle, 100% no-TNFa wells
[2] = reduction of polyQ htt aggregates in cells – imaging, exon1htt(103Q)mCFP cells, high-content imaging, primary screen (AID 483;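 active means visual image review flags a hit and inhibition of aggregation exceeds 20%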;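 further: compound exposure lasted 3 days before fixation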;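 on nuclei count: percent of the per-plate median nuclei count of sample wells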); conditions: exon1htt(103Q)mCFP cell line, aggregate imaging, at 2 µM; inhibition of aggregation: stronger effect = higher value; nuclei count: measured here: cell count, toxicity
[3] = endothelial E-selectin expression blockers – imaging, HUVEC, immunofluorescence, MLSMR starter and 10KST1 sets, primary screen (AID 487;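 active means visually confirmed hit in the image check and inhibition above 20%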;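 on inhibition: signal is fraction of cell area covered by stained E-selectin grains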;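 on nuclei count: 100% = median nuclei count of all wells on the same plate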); conditions: HUVEC TNFalpha-induced E-selectin immunofluorescence imaging, at 2 µM; inhibition: stronger effect = higher value; nuclei count: measured here: cell number, toxicity
[4] = target: Voltage-gated potassium channel subunit beta-2 (Rattus norvegicus) (UniProt P62483); assay: inhibitors of rat Kvbeta2 reductase activity – biochemical, NADPH fluorescence, primary screen (AID 622;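 active means fluorescence slope higher than the sample average by over 3 SD, cut at about -0.22 in these data, passing the limit was not always enough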;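 further: slope of raw intensity against log time taken from 70 to 1610 s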); conditions: recombinant KvBeta, 4-cyanobenzaldehyde reduction, at 10 µM, stronger effect = higher value
[5] = target: Voltage-gated potassium channel subunit beta-2 (Rattus norvegicus) (UniProt P62483); assay: enhancers of rat Kvbeta2 NADPH turnover – biochemical, NADPH fluorescence, primary screen (AID 623;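 active means NADPH fluorescence slope more negative than the mean of all samples by about 3 SD, 99.7% confidence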;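 further: fluorescence intensity change per second fitted from 20 to 320 s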); conditions: Recombinant KvBeta, NADPH fluorescence decrease slope, 10 min; at 10 µM; stronger effect = lower value
[6] = target: Alpha-2C adrenergic receptor (Homo sapiens) (UniProt P18825); assay: compounds altering alpha2C-coupled GIRK flux – cell-based, HEK293 alpha2C/GIRK1/2, thallium flux, primary screen (AID 624;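 active means fluorescence slope after compound addition differing from the mean of all screened samples at 99.7% confidence, in either direction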;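 further: slope of fluorescence ratio to pre-addition baseline per second over 15 to 24 s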); conditions: thallium flux BTC fluorescence, at 10 µM, actives lie on both sides
[7] = blockers of RIG-like receptor reporter activation – cell-based, Sendai virus stimulus, luciferase, 10K MLSCN set, TLR/RLR signaling modifier project, primary screen (AID 602276;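 active means inhibition at or above 50% at 10 µM; inactive means inhibition below 50%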;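 further: firefly luciferase from ISG56 promoter only with Renilla not read in this screen; 0% = Sendai virus plus DMSO and 100% = medium plus DMSO without virus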); conditions: HEK293 RL24 IRF3 luciferase reporter, at 10 µM, stronger effect = higher value
[8] = TLR3 IRF3 reporter activation blockers – cell-based, poly I:C stimulus, luciferase, 10K MLSCN set, primary screen (AID 602277); conditions: HEK293-TLR3 RL24 IRF3 luciferase reporter, at 10 µM, stronger effect = higher value

Sequence of Alpha-2C adrenergic receptor (Homo sapiens) (P18825 whole entry, looked up): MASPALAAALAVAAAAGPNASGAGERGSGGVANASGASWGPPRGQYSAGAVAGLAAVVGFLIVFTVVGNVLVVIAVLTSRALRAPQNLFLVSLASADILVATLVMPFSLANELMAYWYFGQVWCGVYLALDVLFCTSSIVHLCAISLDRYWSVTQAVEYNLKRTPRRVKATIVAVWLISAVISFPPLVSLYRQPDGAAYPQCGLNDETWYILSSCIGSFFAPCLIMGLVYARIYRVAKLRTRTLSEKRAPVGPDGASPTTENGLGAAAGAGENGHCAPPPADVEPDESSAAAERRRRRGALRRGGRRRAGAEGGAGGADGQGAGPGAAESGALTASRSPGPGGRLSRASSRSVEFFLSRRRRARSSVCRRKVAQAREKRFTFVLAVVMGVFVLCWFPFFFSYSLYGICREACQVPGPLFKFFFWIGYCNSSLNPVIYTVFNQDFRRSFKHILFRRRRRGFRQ
Sequence of Voltage-gated potassium channel subunit beta-2 (Rattus norvegicus) (P62483 whole entry, looked up): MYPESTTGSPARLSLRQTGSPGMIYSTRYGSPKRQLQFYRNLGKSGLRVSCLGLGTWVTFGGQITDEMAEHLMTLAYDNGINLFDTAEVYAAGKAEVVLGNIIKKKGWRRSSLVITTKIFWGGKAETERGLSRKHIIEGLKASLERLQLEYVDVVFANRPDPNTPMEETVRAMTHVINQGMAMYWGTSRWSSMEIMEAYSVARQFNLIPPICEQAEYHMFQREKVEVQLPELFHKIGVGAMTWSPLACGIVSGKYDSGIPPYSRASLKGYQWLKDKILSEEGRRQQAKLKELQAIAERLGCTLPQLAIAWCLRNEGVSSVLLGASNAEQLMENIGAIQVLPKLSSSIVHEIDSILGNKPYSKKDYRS

Q: With `Cc1cccn2c(=O)c3cc(C(=O)NC4CCCC4)c(=N)n(C4CCCC4)c3nc12` as the compound, how does the cell count [1] read?
A: The cell count was 786.

Q: What about the inhibition [1] of the same compound?
A: Its inhibition is 2.4% (inactive).

Q: What about the inhibition of aggregation [2] of the same compound?
A: Its inhibition of aggregation is -58% (inactive).

Q: What about the nuclei count [2] of the same compound?
A: Its nuclei count is 107%.

Q: What about the inhibition [3] of the same compound?
A: The inhibition was -189% (inactive).

Q: What about the nuclei count [3] of the same compound?
A: Its nuclei count is 126%.

Q: And the fluorescence slope [4]?
A: The fluorescence slope was -0.0946 (inactive).

Q: And the NADPH fluorescence slope [5]?
A: Its NADPH fluorescence slope is -1.1e-05 (inactive).

Q: What about the slope [6] of the same compound?
A: The slope was 0.00161 (inactive).

Q: What about the inhibition [7] of the same compound?
A: Its inhibition is 17.5% (inactive).

Q: What about the inhibition [8] of the same compound?
A: The inhibition was 32.7% (inactive).

Q: Which cell count [1] does the source give for `Cn1nnnc1SCC(=O)NC1CCCCC1` here?
A: The cell count was 228.

Q: What about the inhibition [1] of the same compound?
A: The inhibition was 3.4% (inactive).

Q: What about the inhibition of aggregation [2] of the same compound?
A: Its inhibition of aggregation is 20% (inactive).

Q: And the nuclei count [2]?
A: The nuclei count was 84.3%.

Q: What about the inhibition [3] of the same compound?
A: The inhibition was -0.8% (inactive).

Q: And the nuclei count [3]?
A: Its nuclei count is 79.2%.

Q: What about the fluorescence slope [4] of the same compound?
A: The fluorescence slope was -0.432 (inactive).

Q: What about the NADPH fluorescence slope [5] of the same compound?
A: Its NADPH fluorescence slope is 4.4e-07 (inactive).

Q: And the slope [6]?
A: The slope was 0.00705 (inactive).

Q: What about the inhibition [7] of the same compound?
A: Its inhibition is 5.19% (inactive).

Q: And the inhibition [8]?
A: Its inhibition is 19.8% (inactive).

Q: For `COc1ccc2[nH]c(=O)c(CN(C(=O)c3cccnc3)c3ccccc3OC)cc2c1`, which cell count [1] is on record?
A: Its cell count is 466.

Q: What about the inhibition [1] of the same compound?
A: Its inhibition is -3.3% (inactive).

Q: What about the inhibition of aggregation [2] of the same compound?
A: The inhibition of aggregation was -3% (inactive).

Q: And the nuclei count [2]?
A: The nuclei count was 114%.

Q: And the inhibition [3]?
A: Its inhibition is -19.8% (inactive).

Q: What about the nuclei count [3] of the same compound?
A: Its nuclei count is 113%.

Q: What about the fluorescence slope [4] of the same compound?
A: The fluorescence slope was -0.449 (inactive).

Q: And the NADPH fluorescence slope [5]?
A: Its NADPH fluorescence slope is 1.5e-05 (inactive).

Q: What about the slope [6] of the same compound?
A: Its slope is 0.00765 (inactive).

Q: And the inhibition [7]?
A: Its inhibition is 12.5% (inactive).

Q: What about the inhibition [8] of the same compound?
A: Its inhibition is 22.6% (inactive).

Q: With `CCOc1ccc(-c2nc(C#N)c(N3CCCCCC3)o2)cc1` as the compound, how does the cell count [1] read?
A: The cell count was 759.

Q: And the inhibition [1]?
A: The inhibition was 6% (inactive).

Q: What about the inhibition of aggregation [2] of the same compound?
A: Its inhibition of aggregation is 11.5% (inactive).

Q: And the nuclei count [2]?
A: Its nuclei count is 110%.

Q: What about the inhibition [3] of the same compound?
A: The inhibition was -122% (inactive).

Q: And the nuclei count [3]?
A: The nuclei count was 114%.

Q: And the fluorescence slope [4]?
A: The fluorescence slope was -0.579 (inactive).

Q: And the NADPH fluorescence slope [5]?
A: Its NADPH fluorescence slope is -1.9e-05 (inactive).

Q: And the slope [6]?
A: Its slope is 0.0066 (inactive).

Q: What about the inhibition [7] of the same compound?
A: Its inhibition is -2.19% (inactive).

Q: And the inhibition [8]?
A: Its inhibition is 4.25% (inactive).

Q: Which results are given for `COCCN(CC(=O)NCc1ccccc1)C(=O)CCC(=O)Nc1ccccn1`?
A: cell count [1]: 663; inhibition [1]: -4.4% (inactive); inhibition of aggregation [2]: 6.3% (inactive); nuclei count [2]: 86%; inhibition [3]: 38.3% (inactive); nuclei count [3]: 117%; fluorescence slope [4]: -0.506 (inactive); NADPH fluorescence slope [5]: -2.7e-05 (inactive); slope [6]: 0.00555 (inactive); inhibition [7]: 19.1% (inactive); inhibition [8]: 19.4% (inactive)

Q: Which results are given for `O=C(CN1CCCN(S(=O)(=O)c2ccc(Br)cc2)CC1)Nc1ccc2c(c1)OCO2`?
A: cell count [1]: 587; inhibition [1]: -4.1% (inactive); inhibition of aggregation [2]: -15.4% (inactive); nuclei count [2]: 107%; inhibition [3]: -24.8% (inactive); nuclei count [3]: 84.9%; fluorescence slope [4]: -0.491 (inactive); NADPH fluorescence slope [5]: -3.2e-05 (inactive); slope [6]: 0.00566 (inactive); inhibition [7]: 10.3% (inactive); inhibition [8]: 38.2% (inactive)

Q: Which cell count [1] does the source give for `C=CCn1c(SCC(=O)C(C)(C)C)nnc1-c1ccccn1` here?
A: The cell count was 583.

Q: What about the inhibition [1] of the same compound?
A: The inhibition was -3.4% (inactive).

Q: What about the inhibition of aggregation [2] of the same compound?
A: Its inhibition of aggregation is 16.4% (inactive).

Q: What about the nuclei count [2] of the same compound?
A: Its nuclei count is 83.3%.

Q: What about the inhibition [3] of the same compound?
A: The inhibition was 9.2% (inactive).

Q: What about the nuclei count [3] of the same compound?
A: Its nuclei count is 90.9%.

Q: And the fluorescence slope [4]?
A: The fluorescence slope was -0.291 (inactive).

Q: What about the NADPH fluorescence slope [5] of the same compound?
A: The NADPH fluorescence slope was -5.6e-05 (inactive).

Q: What about the slope [6] of the same compound?
A: Its slope is 0.00526 (inactive).

Q: And the inhibition [7]?
A: Its inhibition is 12.5% (inactive).

Q: And the inhibition [8]?
A: Its inhibition is 18.5% (inactive).

Q: Which results are given for `CCN1CCCC1CN=Cc1c(O)n(-c2ccccc2)c(=O)c2ccccc12` (stereo not drawn)?
A: cell count [1]: 609; inhibition [1]: -0.3% (inactive); inhibition of aggregation [2]: -8.1% (inactive); nuclei count [2]: 109%; inhibition [3]: -12.1% (inactive); nuclei count [3]: 97.6%; fluorescence slope [4]: -0.598 (inactive); NADPH fluorescence slope [5]: -2e-05 (inactive); slope [6]: 0.00513 (inactive); inhibition [7]: -6.81% (inactive); inhibition [8]: 16.9% (inactive)
